Source: ChEMBL document CHEMBL3988442, “University of Dundee, Small-Polar-MMV Screening Library” (2021)
Screen size: about 48,000 compounds; about 13,000 (27%) showed an effect of 50% or more. The list shows a part of the results.

test system: Wolbachia pipientis; experiment: Anti-Wolbachia Cell-Based Screen; format: functional; design: scale not given: in the data most compounds retested in dose-response had high values; details: 5 µM

Row | Structure (SMILES) | Percent Effect [%]
1 | CC(CCNC(=O)NCCc1ccc(S(N)(=O)=O)cc1)c1ccccc1 (stereo not given) | 2.961
2 | CN1C[C@H](COCC2CC2)[C@H]2CCN(Cc3ccco3)CC[C@H]2C1=O | -20.01
3 | CCCC1(CO)CCCN(c2ncccc2F)C1 (stereo not given) | -3.484
4 | CC(C)CS(=O)(=O)N1C[C@H]2C[C@H](C(=O)N3CCOCC3)[C@@H](C1)O2 | 113.5
5 | Cc1nc(N2CCN(C(=O)c3cccnc3)CC2)cc(-n2cccc2)n1 | 13.16
6 | CN(Cc1ncc[nH]1)CC(c1cccs1)N1CCOCC1 (stereo not given) | -1.486
7 | CC(C)(CNC(=O)Nc1ccc(S(=O)(=O)C(F)F)cc1)N1CCOCC1 | 14.64
8 | CNC(=O)CCNC(=O)CCc1c(C)nc2cc(O)nn2c1C | 99.53
9 | c1cncc(O[C@H]2COCCN(Cc3c[nH]c4ccccc34)C2)c1 | 0.3938
10 | Cc1cnn(-c2ccc(C(=O)N3CCN(C)CC3C)cc2)c1 (stereo not given) | -5.131
11 | CC(C)C(C)(CNC(=O)OC(C)(C)C)NC(=O)c1cnccn1 (stereo not given) | 1.478
12 | COCCC(=O)N1CCC(NC(=O)c2cscc2C)CC1 | 4.5
13 | CCN(C(=O)c1ccc2nnc(C3CCN(S(C)(=O)=O)C3)n2c1)C(C)C (stereo not given) | -8.044
14 | COC(=O)CNC(=O)C1(NC(=O)c2ccc3[nH]ncc3c2)CCCC1 | 5.444
15 | CCO[C@@H]1CC[C@H]2[C@H]1OCCN2C(=O)C1CCOCC1 | 0.9043
16 | NC(=O)C1CCN(S(=O)(=O)c2cnn(-c3ccccc3)c2)C1 (stereo not given) | -1.203
17 | COc1cc2nc(NCc3scnc3C)nc(N)c2cc1OC | 7.61
18 | CN1CCC(Cc2noc(CCc3nc4ccccc4nc3O)n2)CC1 | -2.649
19 | Cl.Cl.O=C(CN1CCN(CC(O)C2CC2)CC1)NCc1ccc(F)cc1 (stereo not given) | 3.1
20 | O=C1CC[C@H]2CN(c3ncc(F)cn3)CC[C@H]2N1CCc1ccccc1 | -8.563
21 | CCOc1ccc(NC(=O)c2scnc2CC)cc1CO | -2.962
22 | COc1cc(CN2CCC(O)(c3ccc(C)cn3)CC2)cc(Cl)c1OC | -12.14
23 | O=C(O)CC(O)(CC(=O)O)C(=O)O.c1cncc(-c2nccc(CN3CCCC3)n2)c1 | -12.77
24 | CNC(=O)[C@@H]1CC[C@@H]2[C@@H](CCN2Cc2ccccc2F)O1.O=C(O)C(F)(F)F | -4.389
25 | O=C(O)C(F)(F)F.O=C1CC(c2ccccc2)C2(CCN(CC3CC3)CC2)N1 (stereo not given) | -11.51

Row | Structure (SMILES) | Percent Effect [%]
26 | O=C(NCc1cccc(F)c1)NCC(O)c1cccc(F)c1 (stereo not given) | 96.97
27 | CC(C)CN1C(=O)CC[C@H]2CN(C(=O)c3ncc[nH]3)CC[C@H]21 | 5.326
28 | O=C(Cc1ccc2c(c1)OCO2)N1CCN(c2cnccn2)CC1 | -5.983
29 | Cc1nc(C2CCNCC2)cc(N2CCCC(C(=O)NCCCO)C2)n1 (stereo not given) | 12.53
30 | COCCOCC(=O)Nc1ccccc1F | 116.5
31 | Cc1nc2cc(C3CCN(Cc4ccccc4F)C3)nn2c(O)c1C (stereo not given) | 92.44
32 | Cc1cc(C)c(CNC(=O)N(C)Cc2sccc2C)c(=O)[nH]1 | -0.6521
33 | CN(CC(F)(F)F)C(=O)CNC(=O)N1CCC(N2CCCC2)C1 (stereo not given) | 94.48
34 | Cc1nn(C(C)C)c(C)c1NC(=O)c1cccnc1 | 6.145
35 | CCC(C)(C)C(=O)NCCCOC1CCOC1 (stereo not given) | -11.1
36 | Cc1c(C2CCCN(C(=O)c3ccn(C)n3)C2)n2c(nc1=O)CCC2 (stereo not given) | 88.69
37 | CCN(Cc1ccncc1)c1cc(C2CCCNC2)nc(C)n1 (stereo not given) | 103.1
38 | Cc1ccc(C(NC(=O)CN2CCc3c(ncn3C)C2)C2CC2)cc1 (stereo not given) | 0.6431
39 | O=C(O)C(F)(F)F.O=C1CCCC2(CCN(C(=O)c3ccccn3)CC2)N1 | 4.079
40 | CCc1nc(C)cc(N2CCCC(C(=O)c3ccc(OC)cc3C)C2)n1 (stereo not given) | -51.86
41 | Cc1cc(=O)c2ccccc2n1CC1CCNC1 (stereo not given) | 4.531
42 | CC(C)c1nnc2n1CCN(CC(=O)Nc1nncs1)C2 | 3.103
43 | Cn1cc(CN2CC[C@@H]3[C@H]2CCC(=O)N3c2ccccc2)cn1.O=C(O)C(F)(F)F | 107.5
44 | COc1cc(C)cc(C(C(=O)O)N(C)Cc2ccon2)c1OC (stereo not given) | -2.337
45 | Cc1ccc(-c2nc(CN(Cc3ccco3)C3CCS(=O)(=O)C3)cs2)o1 (stereo not given) | 9.055
46 | Cc1cccc(CC(=O)NCCCOC(C)C)c1 | 4.055
47 | Cc1cc(C)n(CC2CCCN2C(=O)c2ccnc(N(C)C)c2)n1 (stereo not given) | 141.4
48 | Cn1ccnc1CN1CCCN(C(=O)c2ccc3cc[nH]c3c2)CC1 | 138.1
49 | OCC(O)CSCc1nnc(-c2cccc(F)c2)o1 (stereo not given) | 6.518
50 | Cn1c(C2CCCCN2C(=O)CN2CCCC2=O)nc2ccccc21 (stereo not given) | 3.336

Row | Structure (SMILES) | Percent Effect [%]
51 | Cc1ccc(F)c2c1N(C(=O)c1ccc(S(C)(=O)=O)cc1)CCC2 | 11.45
52 | CS(=O)(=O)N1CCOCC2(CCN(Cc3ccc[nH]3)CC2)C1.O=C(O)C(F)(F)F | -6.777
53 | CCN1C(=O)[C@H]2CN(CC(C)C)C[C@H]2C12CCN(C(=O)NC(C)C)CC2.O=C(O)C(F)(F)F | -7.35
54 | Cc1cc(-c2nccs2)nc(C2CCN(Cc3cccs3)CC2)n1 | 113.5
55 | O=C(NCC1CCOC1)c1cc(-c2ccccc2Cl)[nH]n1 (stereo not given) | -16.18
56 | CN1CC2(CCN(Cc3cccnc3)CC2)c2cc(F)ccc21 | 3.699
57 | Fc1ccc(OCc2nnc([C@H]3CCN(Cc4cccnc4)C3)o2)cc1 | 16.65
58 | O=C(O)C(F)(F)F.c1cnc(N2CCO[C@H]3CN(Cc4c[nH]cn4)C[C@H]32)cn1 | 2.338
59 | CN(C)Cc1nc2c(o1)CN(S(=O)(=O)c1cccs1)C2.O=C(O)C(F)(F)F | 113.1
60 | c1ccc2c(c1)OCCC2NCc1ccc(N2CCOCC2)cc1 (stereo not given) | 6.608
61 | CC(C)n1cc(CN2CCCN(C(=O)C(C)n3cncn3)CC2)cn1 (stereo not given) | 115.2
62 | Cc1cn2cc(C(=O)NC3CCCN(c4ncccn4)C3)ccc2n1 (stereo not given) | -3.56
63 | Cc1nc(N(C)CCN(C)C)c2cnn(C)c2n1 | -4.82
64 | CC1CN(CCc2ccccn2)CCN1c1ccc2nncn2n1 (stereo not given) | 129.7
65 | Cc1ncc(CNC(=O)CCOc2ccccc2)c(C2CCCN2C)n1 (stereo not given) | -4.417
66 | O=C(Nc1ccnc(OC2CCOC2)c1)c1cc(F)ccc1F (stereo not given) | -0.1893
67 | CC(C)C(=O)N1CCN(S(=O)(=O)C2CC2)CC2(CC(=O)N(C)C2)C1 (stereo not given) | -3.068
68 | Cc1cnc(N2CCC3(CCC(C(=O)NC(C)C)C3)CC2)nc1.O=C(O)C(F)(F)F (stereo not given) | -24.15
69 | CCN1CC2(CC1=O)CN(C(C)=O)CCN(S(=O)(=O)CC)C2 (stereo not given) | -5.362
70 | Cc1cccc(N2CC[C@H]3[C@H]2CCN3C(=O)c2cnn(C)c2)n1 | 8.202
71 | COc1cccc(COCC(O)CN2CC(n3cccn3)C2)c1 (stereo not given) | -10.3
72 | Cc1csc(C(=O)N2CCC3(CC(N(C)c4ccncn4)C3)C2)c1 (stereo not given) | 119.5
73 | CCc1noc(C2CCCCN2C(=O)c2ccccc2)n1 (stereo not given) | 1.293
74 | NC(=O)C1CCN(C(=O)NCc2ccccc2Cn2ccnc2)CC1 | -2.267
75 | CN(C(=O)CNC(=O)CC(C)(C)C)C1CCN(c2ccccn2)CC1 | 12.99

Row | Structure (SMILES) | Percent Effect [%]
76 | Cc1csc(C2CCCCN2C(=O)CN(C)Cc2ccccc2)n1 (stereo not given) | -0.5019
77 | CC/C=C(/C)C(=O)NCc1ccc(OC)nc1 | -1.205
78 | CC(C)N[C@@H]1CC[C@@H]1NC(=O)c1ccccc1OC(F)(F)C(F)F | -9.491
79 | CCOCC1CN(C(=O)c2cnoc2C)Cc2cnn(C)c21.O=C(O)C(F)(F)F (stereo not given) | 112.3
80 | O=C(NCC(O)c1cccc(F)c1)C1CCN(C2CCCCC2)CC1 (stereo not given) | -12.87
81 | CNC(=O)C1Cn2ccnc2C2(CCN(c3ccc(C)nn3)CC2)O1 (stereo not given) | 1.376
82 | O=C(Nc1nnc(C2CC2)s1)NC1CCOc2ccccc21 (stereo not given) | -5.522
83 | Cc1cnn(C2CCCN(C(=O)CCCOc3cccc(F)c3)C2)c1 (stereo not given) | 4.981
84 | Cc1cc(C(=O)N[C@H]2CC[C@@]3(CCC(=O)N3CC3CC3)CC2)no1 | -41.45
85 | COc1ccc(C2CN(c3nc(C)cc(C)n3)CCN2C(C)=O)cc1 (stereo not given) | 87.97
86 | CS(=O)(=O)CCC(=O)N(Cc1c(F)cccc1F)C1CCCC1 | -8.645
87 | CCc1cc(=O)[nH]c(-c2ccc(NCCc3ccc(O)cc3)nc2)n1 | -8.547
88 | O=C(NCCN1CCCC1)c1nc2c(o1)CN(C(=O)c1cccnc1)C2.O=C(O)C(F)(F)F.O=C(O)C(F)(F)F | -5.766
89 | Cc1cc(-c2cccc3c2CCNC3)cnc1-n1cnnc1 | 3.521
90 | COCc1cncc2c1CCN(C(=O)c1cccc(C#N)c1)C2.O=C(O)C(F)(F)F | 95.5
91 | O=C([C@@H]1C[C@@H]2CCN(C3CCOCC3)C[C@H]2O1)N1CCCC1 | 111.9
92 | CS(=O)(=O)NCC1CCCCN1Cc1ccccc1C#N (stereo not given) | 1.848
93 | CC(c1ccccn1)N(C)Cc1cccc(C(=O)Nc2nccn2C)c1 (stereo not given) | 66.38
94 | CCCc1cc(=O)[nH]c(SCc2ccccn2)n1 | 119.2
95 | CN(C)S(=O)(=O)N1C[C@H]2CCC[C@@]2(COCC2CCOCC2)C1 | -9.423
96 | Cc1nn(C)c(C)c1CC(=O)NCc1ccnc(OC2CCCC2)c1 | -17.69
97 | c1ccc(CN2CCN(C3CCOC4(CCOCC4)C3)CC2)nc1 (stereo not given) | 115.7
98 | CCOC(=O)NCc1nn(CCN2CCCC2)c(=O)c2ccccc12 | 108
99 | Cc1nc(N2CCCC2)nc2c1CCN(Cc1nccn1C)CC2.O=C(O)C(F)(F)F | 105.6
100 | COCCc1noc(-c2ccc(-c3cc[nH]n3)nc2)n1 | 6.666
